From the supplement of paper PMC11732987, “Enantioselective OTUD7B fragment discovery through chemoproteomics screening and high-throughput optimisation” (Communications Chemistry, 2025)

Columns and labels:
Assay in all cases: log2 ratio of Biotin-Ahx-Ub-VS probe labelling (fragment/DMSO); higher = less target engagement (more negative = stronger competition), active = hit call of the paper (q ≤ 0.05, log2 ratio ≤ -1)
Details in all cases: compound concentration: 200 uM; treatment time: 3 h
USP34 = USP34 (UniProt Q70CQ2)
Summary of the method: (§1)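 The table lists average log2 ratios of fragment over vehicle, from an unpaired t-test on global-median-normalised Spectronaut label-free quantities. Proteins with ≥2 unique peptides were used. Samples were HEK293T lysate (495 µg) treated in triplicate with fragment at 200 µM or vehicle for 3 h, then with Biotin-Ahx-Ub-VS (0.5 µM final) for 1 h, with labelled DUBs NeutrAvidin-enriched and run by diaPASEF LC-MS/MS.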

USP36 = biological target: T1, USP36 (UniProt Q9P275)
T1 sequence (whole entry): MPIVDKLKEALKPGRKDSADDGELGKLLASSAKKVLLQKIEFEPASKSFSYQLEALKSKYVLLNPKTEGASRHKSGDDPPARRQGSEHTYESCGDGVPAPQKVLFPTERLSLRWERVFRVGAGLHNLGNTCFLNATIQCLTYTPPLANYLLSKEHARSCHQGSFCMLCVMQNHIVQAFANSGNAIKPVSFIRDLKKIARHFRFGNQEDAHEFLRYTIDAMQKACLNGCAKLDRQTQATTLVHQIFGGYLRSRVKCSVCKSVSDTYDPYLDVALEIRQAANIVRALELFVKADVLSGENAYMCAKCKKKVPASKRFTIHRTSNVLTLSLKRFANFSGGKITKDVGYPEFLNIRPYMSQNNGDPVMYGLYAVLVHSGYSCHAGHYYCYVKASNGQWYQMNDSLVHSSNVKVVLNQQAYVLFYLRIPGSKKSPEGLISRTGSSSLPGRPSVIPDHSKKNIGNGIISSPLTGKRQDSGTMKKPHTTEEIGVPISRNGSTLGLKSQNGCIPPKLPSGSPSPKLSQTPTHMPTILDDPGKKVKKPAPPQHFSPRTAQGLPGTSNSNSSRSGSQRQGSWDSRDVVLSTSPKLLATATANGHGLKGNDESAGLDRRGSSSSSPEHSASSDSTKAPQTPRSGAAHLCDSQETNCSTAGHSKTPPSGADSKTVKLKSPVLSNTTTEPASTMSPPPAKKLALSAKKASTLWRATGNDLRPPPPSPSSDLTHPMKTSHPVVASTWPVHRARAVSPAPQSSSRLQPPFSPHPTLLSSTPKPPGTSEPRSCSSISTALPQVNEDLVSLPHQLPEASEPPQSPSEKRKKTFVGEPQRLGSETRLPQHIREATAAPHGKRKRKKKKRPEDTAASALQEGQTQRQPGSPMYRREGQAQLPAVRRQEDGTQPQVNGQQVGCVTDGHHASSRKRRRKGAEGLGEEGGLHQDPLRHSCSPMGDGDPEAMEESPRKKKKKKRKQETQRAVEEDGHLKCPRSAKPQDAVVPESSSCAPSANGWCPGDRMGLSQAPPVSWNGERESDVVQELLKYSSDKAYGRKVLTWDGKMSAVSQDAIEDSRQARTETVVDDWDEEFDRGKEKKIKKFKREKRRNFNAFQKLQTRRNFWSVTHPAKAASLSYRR
Summary of the method: as §1

USP38 = biological target: T2, USP38 (UniProt Q8NB14)
T2 sequence (whole entry): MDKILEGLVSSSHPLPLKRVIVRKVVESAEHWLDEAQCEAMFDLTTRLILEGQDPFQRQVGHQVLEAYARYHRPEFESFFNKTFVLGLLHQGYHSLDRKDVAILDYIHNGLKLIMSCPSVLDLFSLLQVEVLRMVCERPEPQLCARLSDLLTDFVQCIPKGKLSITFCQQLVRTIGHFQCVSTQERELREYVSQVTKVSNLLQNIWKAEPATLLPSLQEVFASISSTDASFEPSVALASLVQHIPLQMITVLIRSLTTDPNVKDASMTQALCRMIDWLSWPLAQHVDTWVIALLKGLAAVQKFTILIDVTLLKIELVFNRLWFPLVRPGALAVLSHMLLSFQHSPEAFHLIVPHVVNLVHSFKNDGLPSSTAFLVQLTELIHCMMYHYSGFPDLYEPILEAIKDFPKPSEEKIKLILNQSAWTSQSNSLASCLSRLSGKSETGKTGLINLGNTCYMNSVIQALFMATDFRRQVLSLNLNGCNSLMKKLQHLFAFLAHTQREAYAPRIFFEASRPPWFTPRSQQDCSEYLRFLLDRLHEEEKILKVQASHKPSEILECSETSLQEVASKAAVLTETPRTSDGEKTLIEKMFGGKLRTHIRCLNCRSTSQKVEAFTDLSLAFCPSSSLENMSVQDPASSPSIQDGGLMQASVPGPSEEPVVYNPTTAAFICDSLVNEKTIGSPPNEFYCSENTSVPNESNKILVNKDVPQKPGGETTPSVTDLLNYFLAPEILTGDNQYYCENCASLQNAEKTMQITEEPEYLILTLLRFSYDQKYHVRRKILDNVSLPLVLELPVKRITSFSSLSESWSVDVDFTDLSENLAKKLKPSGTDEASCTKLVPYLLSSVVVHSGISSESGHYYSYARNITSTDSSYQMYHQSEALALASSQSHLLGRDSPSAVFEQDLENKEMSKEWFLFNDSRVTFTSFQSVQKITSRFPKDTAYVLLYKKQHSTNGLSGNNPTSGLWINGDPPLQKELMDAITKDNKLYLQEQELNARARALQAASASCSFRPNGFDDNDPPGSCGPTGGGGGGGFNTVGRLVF
Summary of the method: as §1

USP39 = biological target: T3, USP39 (UniProt Q53GS9)
T3 sequence (whole entry): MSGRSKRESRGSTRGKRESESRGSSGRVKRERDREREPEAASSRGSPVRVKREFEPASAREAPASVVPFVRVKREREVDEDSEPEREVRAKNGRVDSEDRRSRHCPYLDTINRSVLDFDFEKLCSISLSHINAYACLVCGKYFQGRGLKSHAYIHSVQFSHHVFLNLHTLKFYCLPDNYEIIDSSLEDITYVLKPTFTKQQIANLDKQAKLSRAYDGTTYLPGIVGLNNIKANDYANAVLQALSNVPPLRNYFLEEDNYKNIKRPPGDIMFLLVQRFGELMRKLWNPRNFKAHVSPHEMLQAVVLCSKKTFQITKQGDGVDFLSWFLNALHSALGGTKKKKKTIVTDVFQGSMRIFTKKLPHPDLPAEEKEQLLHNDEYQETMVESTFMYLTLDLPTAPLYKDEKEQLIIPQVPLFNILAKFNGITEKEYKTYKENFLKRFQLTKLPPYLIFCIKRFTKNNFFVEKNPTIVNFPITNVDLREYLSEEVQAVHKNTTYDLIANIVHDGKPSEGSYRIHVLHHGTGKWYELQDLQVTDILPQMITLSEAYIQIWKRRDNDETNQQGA
Summary of the method: as §1

USP4 = biological target: T4, USP4 (UniProt Q13107)
T4 sequence (whole entry): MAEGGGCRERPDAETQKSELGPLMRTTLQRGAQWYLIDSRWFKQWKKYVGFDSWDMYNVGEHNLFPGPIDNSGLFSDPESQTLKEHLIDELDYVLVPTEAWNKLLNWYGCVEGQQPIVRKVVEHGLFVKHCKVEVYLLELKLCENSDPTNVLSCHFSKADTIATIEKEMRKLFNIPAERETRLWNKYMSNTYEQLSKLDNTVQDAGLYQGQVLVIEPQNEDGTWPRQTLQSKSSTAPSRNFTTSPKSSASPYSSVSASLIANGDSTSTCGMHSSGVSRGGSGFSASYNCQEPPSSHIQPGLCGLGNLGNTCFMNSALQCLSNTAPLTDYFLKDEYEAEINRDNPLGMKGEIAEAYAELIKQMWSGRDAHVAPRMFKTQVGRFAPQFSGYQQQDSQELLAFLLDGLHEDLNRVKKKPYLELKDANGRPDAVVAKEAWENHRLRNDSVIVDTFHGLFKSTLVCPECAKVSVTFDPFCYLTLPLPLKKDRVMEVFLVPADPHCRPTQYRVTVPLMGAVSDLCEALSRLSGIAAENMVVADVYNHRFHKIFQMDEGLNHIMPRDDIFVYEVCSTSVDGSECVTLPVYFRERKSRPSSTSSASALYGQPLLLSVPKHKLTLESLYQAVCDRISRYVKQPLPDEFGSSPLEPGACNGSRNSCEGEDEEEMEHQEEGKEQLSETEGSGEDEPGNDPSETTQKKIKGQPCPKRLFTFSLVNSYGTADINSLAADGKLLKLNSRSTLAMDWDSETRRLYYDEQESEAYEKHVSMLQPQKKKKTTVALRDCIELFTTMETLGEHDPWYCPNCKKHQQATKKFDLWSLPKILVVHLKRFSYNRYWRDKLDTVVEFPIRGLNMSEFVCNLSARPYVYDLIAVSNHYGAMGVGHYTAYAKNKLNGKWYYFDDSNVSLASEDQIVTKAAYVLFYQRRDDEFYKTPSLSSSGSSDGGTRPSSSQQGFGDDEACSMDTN
Summary of the method: as §1

Measured: log2 ratio of Biotin-Ahx-Ub-VS probe labelling

USP34, sequence (Q70CQ2 whole entry, the tested form may be a part): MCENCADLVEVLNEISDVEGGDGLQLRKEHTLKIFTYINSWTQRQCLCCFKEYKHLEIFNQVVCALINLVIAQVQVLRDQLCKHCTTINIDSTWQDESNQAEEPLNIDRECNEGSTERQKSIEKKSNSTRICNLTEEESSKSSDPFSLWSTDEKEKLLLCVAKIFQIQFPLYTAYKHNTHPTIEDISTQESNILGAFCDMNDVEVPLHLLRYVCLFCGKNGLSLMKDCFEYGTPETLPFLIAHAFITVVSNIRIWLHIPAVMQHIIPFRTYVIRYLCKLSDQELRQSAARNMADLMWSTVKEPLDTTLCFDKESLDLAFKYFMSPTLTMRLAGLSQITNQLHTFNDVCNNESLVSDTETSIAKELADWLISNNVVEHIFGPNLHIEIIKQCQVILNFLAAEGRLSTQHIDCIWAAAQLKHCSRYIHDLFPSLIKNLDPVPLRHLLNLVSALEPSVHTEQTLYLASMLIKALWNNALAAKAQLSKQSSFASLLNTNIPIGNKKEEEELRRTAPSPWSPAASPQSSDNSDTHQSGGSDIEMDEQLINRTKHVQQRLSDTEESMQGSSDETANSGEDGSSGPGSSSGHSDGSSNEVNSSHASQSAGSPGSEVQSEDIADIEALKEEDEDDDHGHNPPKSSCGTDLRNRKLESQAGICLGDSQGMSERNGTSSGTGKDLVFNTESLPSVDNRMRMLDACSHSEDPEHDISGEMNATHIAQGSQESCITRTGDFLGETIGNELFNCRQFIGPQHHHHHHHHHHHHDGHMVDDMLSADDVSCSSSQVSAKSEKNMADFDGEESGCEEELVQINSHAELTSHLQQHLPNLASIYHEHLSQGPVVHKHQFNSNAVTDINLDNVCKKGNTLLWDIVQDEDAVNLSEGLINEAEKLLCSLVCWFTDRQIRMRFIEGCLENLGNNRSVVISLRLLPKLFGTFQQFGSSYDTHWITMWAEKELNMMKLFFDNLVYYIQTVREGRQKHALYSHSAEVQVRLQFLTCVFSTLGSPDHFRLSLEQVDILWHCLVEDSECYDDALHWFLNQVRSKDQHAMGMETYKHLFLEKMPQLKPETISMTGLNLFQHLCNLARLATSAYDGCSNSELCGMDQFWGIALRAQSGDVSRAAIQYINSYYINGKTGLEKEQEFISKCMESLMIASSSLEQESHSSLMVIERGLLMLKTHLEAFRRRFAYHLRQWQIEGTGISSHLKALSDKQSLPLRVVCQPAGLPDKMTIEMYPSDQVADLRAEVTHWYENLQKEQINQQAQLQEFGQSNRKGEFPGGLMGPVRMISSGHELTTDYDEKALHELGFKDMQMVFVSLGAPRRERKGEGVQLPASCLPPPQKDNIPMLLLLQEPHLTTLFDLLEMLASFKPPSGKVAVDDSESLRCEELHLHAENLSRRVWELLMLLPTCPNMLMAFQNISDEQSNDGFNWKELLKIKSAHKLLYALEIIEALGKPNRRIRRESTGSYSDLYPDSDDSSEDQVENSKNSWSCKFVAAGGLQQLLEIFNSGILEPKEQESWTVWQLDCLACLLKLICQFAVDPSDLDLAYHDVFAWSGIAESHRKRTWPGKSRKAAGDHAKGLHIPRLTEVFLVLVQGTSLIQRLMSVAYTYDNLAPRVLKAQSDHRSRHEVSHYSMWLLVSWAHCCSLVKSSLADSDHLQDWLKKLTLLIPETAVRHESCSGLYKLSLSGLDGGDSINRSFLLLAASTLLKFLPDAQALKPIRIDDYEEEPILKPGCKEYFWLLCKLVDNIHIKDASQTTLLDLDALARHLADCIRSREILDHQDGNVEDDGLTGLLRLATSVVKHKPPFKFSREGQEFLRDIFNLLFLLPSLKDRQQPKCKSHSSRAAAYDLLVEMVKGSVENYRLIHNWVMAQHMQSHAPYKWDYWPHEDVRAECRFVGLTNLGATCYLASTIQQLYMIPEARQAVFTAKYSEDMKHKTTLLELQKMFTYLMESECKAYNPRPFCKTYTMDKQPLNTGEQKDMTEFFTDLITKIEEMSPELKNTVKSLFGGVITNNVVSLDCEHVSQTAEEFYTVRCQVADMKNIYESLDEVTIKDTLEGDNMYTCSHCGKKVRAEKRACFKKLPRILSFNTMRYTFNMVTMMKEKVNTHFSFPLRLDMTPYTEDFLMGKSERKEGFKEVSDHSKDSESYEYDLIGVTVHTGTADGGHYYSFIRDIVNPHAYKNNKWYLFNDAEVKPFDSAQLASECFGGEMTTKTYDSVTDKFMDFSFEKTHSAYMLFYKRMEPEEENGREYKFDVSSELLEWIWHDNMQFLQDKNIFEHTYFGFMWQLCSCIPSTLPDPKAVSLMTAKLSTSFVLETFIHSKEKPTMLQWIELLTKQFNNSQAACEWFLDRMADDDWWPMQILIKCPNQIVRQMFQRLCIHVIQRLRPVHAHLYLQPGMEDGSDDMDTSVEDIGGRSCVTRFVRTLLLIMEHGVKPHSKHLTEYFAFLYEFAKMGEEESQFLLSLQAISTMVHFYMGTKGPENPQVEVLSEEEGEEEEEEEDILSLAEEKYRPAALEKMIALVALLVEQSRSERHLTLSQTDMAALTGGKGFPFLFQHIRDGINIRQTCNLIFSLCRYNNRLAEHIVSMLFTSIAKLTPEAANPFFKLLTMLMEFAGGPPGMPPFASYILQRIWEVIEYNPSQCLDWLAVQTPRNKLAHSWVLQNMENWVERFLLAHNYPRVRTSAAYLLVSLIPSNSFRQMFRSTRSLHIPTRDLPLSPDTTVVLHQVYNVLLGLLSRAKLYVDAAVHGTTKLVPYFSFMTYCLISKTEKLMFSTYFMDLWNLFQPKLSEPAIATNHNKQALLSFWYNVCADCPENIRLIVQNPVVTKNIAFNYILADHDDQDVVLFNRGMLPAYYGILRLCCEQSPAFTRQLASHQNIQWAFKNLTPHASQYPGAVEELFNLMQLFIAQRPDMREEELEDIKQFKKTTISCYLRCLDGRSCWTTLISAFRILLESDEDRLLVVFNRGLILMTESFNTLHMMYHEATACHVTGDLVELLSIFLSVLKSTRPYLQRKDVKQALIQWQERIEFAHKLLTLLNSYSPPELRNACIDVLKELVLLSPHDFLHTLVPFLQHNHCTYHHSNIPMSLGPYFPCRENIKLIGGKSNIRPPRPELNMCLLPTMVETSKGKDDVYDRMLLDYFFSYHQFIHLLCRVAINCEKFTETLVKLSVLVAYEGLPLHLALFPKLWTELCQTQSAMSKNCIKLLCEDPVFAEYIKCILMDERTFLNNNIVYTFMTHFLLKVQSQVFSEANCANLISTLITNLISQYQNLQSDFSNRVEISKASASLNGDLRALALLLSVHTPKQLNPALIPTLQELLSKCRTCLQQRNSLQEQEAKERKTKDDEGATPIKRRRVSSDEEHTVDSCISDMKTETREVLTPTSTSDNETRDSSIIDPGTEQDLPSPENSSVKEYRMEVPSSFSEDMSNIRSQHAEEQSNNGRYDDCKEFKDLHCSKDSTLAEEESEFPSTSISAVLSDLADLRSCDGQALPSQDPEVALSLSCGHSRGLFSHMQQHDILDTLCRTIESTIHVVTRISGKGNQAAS

CC(NC(=O)CCl)c1cc2n(n1)CCCC2.Cl (stereo not given)
inactive: USP34 -0.00259 | USP36 0.028 | USP38 -0.215 | USP39 -0.149 | USP4 -0.121
